# From paper PMC5540273 (PLoS ONE, 2017)
# Experiments:
# Settings in all cases: concentration: 1 μM, replicates: in singlicate; n = 1
# PRKR = test system: T1, PRKR
# T1 construct: gene EIF2AK2
# PRKX = test system: PRKX
# PRP4 = test system: PRP4
# PYK2 = test system: T2, PYK2
# T2 construct: gene PTK2B
# QSK = test system: QSK
# RAF1 = test system: RAF1
# RET = test system: RET
# RIOK1 = test system: RIOK1
# RIOK2 = test system: RIOK2
# RIOK3 = test system: RIOK3
# RIPK1 = test system: RIPK1
# RIPK2 = test system: RIPK2
# RIPK4 = test system: RIPK4
# RIPK5 = test system: RIPK5
# ROCK1 = test system: ROCK1
# ROCK2 = test system: ROCK2
# ROS1 = test system: ROS1
# [1] = test system: RPS6KA4(Kin.Dom.1-N-terminal)
# [2] = test system: RPS6KA4(Kin.Dom.2-C-terminal)
# [3] = test system: RPS6KA5(Kin.Dom.1-N-terminal)
# 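Also: KINOMEscan kinase panel screen.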
SMILES,%Inh (PRKR),%Inh (PRKX),%Inh (PRP4),%Inh (PYK2),%Inh (QSK),%Inh (RAF1),%Inh (RET),%Inh (RIOK1),%Inh (RIOK2),%Inh (RIOK3),%Inh (RIPK1),%Inh (RIPK2),%Inh (RIPK4),%Inh (RIPK5),%Inh (ROCK1),%Inh (ROCK2),%Inh (ROS1),%Inh [1],%Inh [2],%Inh [3]
Fc1cccc(COc2ccc(Nc3ncnc4cc[nH]c34)cc2Cl)c1,0%,19%,34%,2%,9%,4%,5%,21%,15%,20%,13%,25%,16%,33%,0%,0%,35%,9%,11%,2%
Cc1ccc(C)c(NC(=O)NCCNc2ccnc(Nc3ccc(F)cc3)n2)c1 [GSK1379878],0%,0%,48%,7%,0%,42%,3%,36%,0%,37%,4%,0%,0%,9%,7%,0%,16%,0%,0%,0%
CC(=O)Nc1n[nH]c2ncc(-c3ccccc3)cc12 [SB-548492],8%,0%,1%,12%,21%,0%,0%,38%,17%,31%,8%,0%,24%,33%,3%,1%,22%,9%,17%,3%
Fc1cccc(COc2ccc(Nc3ncnc4sc(-c5ccc[nH]5)cc34)cc2Cl)c1 [GW707818],3%,4%,25%,0%,0%,18%,14%,22%,0%,40%,34%,31%,0%,16%,27%,21%,8%,10%,0%,99.9%
Cc1cccc(-c2nc(Nc3ccc4[nH]nnc4c3)c3ccccc3n2)n1 [GW867587],0%,0%,0%,0%,0%,0%,0%,0%,0%,0%,0%,0%,0%,0%,49%,0%,0%,0%,0%,0%
O=C(Nc1n[nH]c2nc(-c3ccco3)c(Br)cc12)c1ccc(CN2CCCC2)cc1.O=C(O)[C@H](O)[C@@H](O)C(=O)O [SB-742352],0%,0%,0%,42%,0%,17%,28%,0%,0%,0%,33%,47%,0%,0%,0%,0%,12%,10%,8%,0%
Cn1ccc2ncnc(Nc3ccc(Oc4cccc(Cl)c4)c(Cl)c3)c21,0%,11%,11%,27%,2%,0%,10%,0%,18%,3%,0%,47%,0%,40%,3%,0%,0%,0%,1%,19%
COC(=O)c1cccc(NC(=O)NCCNc2ccnc(Nc3ccc(F)cc3)n2)c1 [GSK1379883],0%,4%,46%,0%,0%,11%,0%,23%,0%,31%,22%,0%,2%,0%,25%,5%,17%,23%,0%,22%
Cn1cc(-c2ccc3c(c2)CCN3C(=O)Cc2cccc(C(F)(F)F)c2)c2c(N)ncnc21 [GSK2606414],0%,16%,9%,0%,0%,14%,78%,28%,18%,0%,75%,1%,3%,9%,4%,13%,0%,16%,0%,25%
O=C(c1ccc(-c2cc(-c3c[nH]nc3-c3ccccn3)ccn2)cc1)N1CCCC1 [GW792479],4%,0%,12%,7%,0%,43%,5%,10%,0%,19%,1%,9%,5%,0%,0%,0%,0%,13%,0%,0%
Clc1cccc(-c2nc(Nc3ccncc3)c3ccccc3n2)c1 [GW873004],0%,12%,50%,4%,0%,46%,0%,40%,0%,46%,25%,10%,0%,0%,0%,0%,20%,51%,1%,32%
FC(F)(F)c1ccc(-c2cc(-c3c[nH]nc3-c3ccccn3)ccn2)cc1 [GW599550],8%,12%,31%,0%,0%,18%,14%,25%,5%,25%,0%,25%,2%,0%,26%,15%,31%,14%,0%,20%
Clc1cc(Nc2ncnc3cc[nH]c23)ccc1OCc1ccccn1,0%,13%,19%,9%,0%,17%,17%,24%,42%,0%,0%,27%,23%,31%,0%,0%,6%,9%,11%,3%
Cl.c1ccc(Cn2ccc3cc(Nc4ncnc5ccccc45)ccc32)cc1 [GW275568],0%,17%,0%,0%,0%,20%,15%,20%,0%,0%,26%,54%,21%,32%,1%,0%,14%,4%,0%,6%
COC(=O)c1c(-c2ccccc2)c2cc(Cl)ccc2c(=O)n1Cc1ccc(S(C)(=O)=O)cc1,0%,16%,1%,0%,0%,49%,2%,0%,29%,0%,0%,0%,13%,4%,6%,0%,0%,0%,5%,8%
COc1ccc(NC(=O)Nc2ccc(C)c(-c3ccc(C(=O)Nc4ccncc4)cc3)c2)cc1 [GSK1398475],0%,10%,19%,3%,0%,50%,0%,31%,0%,8%,16%,2%,1%,0%,0%,0%,0%,0%,0%,0%
Cl.c1ccc(Cn2ncc3cc(Nc4ncnc5ccccc45)ccc32)cc1 [GW273749],0%,4%,15%,0%,10%,16%,13%,39%,0%,19%,7%,74%,8%,6%,12%,21%,10%,3%,0%,8%
CC(C)(C)OC(=O)NC1CCCN(c2cc(-c3ccc4c(N)n[nH]c4c3)nc(N)n2)C1 (centres unmarked) [GSK2286096],0%,21%,0%,0%,5%,7%,0%,23%,27%,23%,0%,8%,14%,0%,0%,0%,0%,0%,0%,0%
Cn1ccc2ncnc(Oc3ccc(NC(=O)Nc4cccnc4)c(Cl)c3)c21,7%,12%,20%,9%,0%,0%,52%,0%,53%,4%,0%,3%,0%,19%,1%,0%,0%,0%,0%,17%
